Data on 21 molecules can be found in PubChem BioAssay (NCATS).

Where “and” joins values, the source holds several entries; their conditions need not be identical. Identical values can stand only once. Records with an inconclusive call do not appear. Where a call stands in place of a potency, no number is given. Calls of active or inactive are those of the source. Unless noted, the call rests on the fitted dose curve; in most records, active means well fitted curve in the direction sought with a large enough effect; inconclusive means small, poorly fitted or top-dose-only effect, or another doubt; inactive means no such curve, though single readings can be large; an effect the other way counts as inactive or inconclusive.

The target of assay [1] is 3',5'-cyclic-AMP phosphodiesterase 4B (Homo sapiens) (UniProt Q07343). Nature of the assay: qHTS Assay for Inhibitors of PDE-IV (AID 607; active means well fitted activation curve with a large enough effect in the main read-out, with a control signal flat, not every such curve was filed as active). In short, it runs like this: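 HEK293 ACTOne cells with CNG channel (1000/well), endogenous PDE4; membrane potential dye, compounds up to 22.9 uM final. Fluorescence Ex 535/Em 590; RO 20-1724 (100 uM final) as reference.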
Assay [2] concerns the target Cytochrome P450 3A4 (Homo sapiens) (UniProt P08684). Nature of the assay: qHTS Assay for Activators of Cytochrome P450 3A4 (AID 885). Further: nearly all actives have a fitted effect of over 65% in size. In outline:
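Human CYP3A4 (20 nM) with Luciferin-PPXE at 25 uM (its KM) in 200 mM KPO4; 10 min compound preincubation, then NADPH regeneration and 60 min reaction at RT. Luciferin read by luminescence; normalized to 57 uM ketoconazole full inhibition.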

Assay [3] has as its target Cytochrome P450 2D6 (Homo sapiens) (UniProt P10635). In words: qHTS Assay for Inhibitors and Substrates of Cytochrome P450 2D6 (AID 891). Further: nearly all actives have a fitted effect of over 60% in size. Further: potency means the concentration at half of the fitted maximal effect. In outline:
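Human CYP2D6 (5 nM) with 30 uM Luciferin-ME EGE (at Km) in 100 mM KPO4, compound preincubated 10 min, then NADPH regeneration system for 60 min at room temperature. Luciferin read by luminescence; normalized to 1.43 uM quinidine.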

For assay [4], the target named is Guanine nucleotide-binding protein G(i) subunit alpha-1 (Homo sapiens) (UniProt P63096). Nature of the assay: qHTS Assay for Inhibitors of RGS12 GoLoco Motif Activity (Green Fluorophore) (AID 879).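 Further: negative values mean loss of peptide binding seen as reduced polarization.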 In short, it runs like this:
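Fluorescence polarization assay: 50 nM Gαi1 with 10 nM FITC-labeled RGS12 GoLoco peptide in 10 mM Tris pH 7.5, 150 mM NaCl, 0.1 mM GDP, 0.05% NP40, 10 min at room temperature with compound.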

Assay [5] addresses Cytochrome P450 2C19 (Homo sapiens) (UniProt P33261). Nature of the assay: qHTS Assay for Inhibitors and Substrates of Cytochrome P450 2C19 (AID 899). Further: nearly all actives have a fitted effect of over 60% in size. Further: potency means the concentration at half of the fitted maximal effect. In short, it runs like this:
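In 50mM KPO4, the reaction held 5nM enzyme and KM-level (10uM) Luciferin-H EGE; it ran 60 min at 37C after NADPH regeneration and a 10 min compound preincubation. Luminescence values were scaled to 57uM ketoconazole as complete inhibition.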

In assay [6] the target is Cytochrome P450 2C9 (Homo sapiens) (UniProt P11712). Nature of the assay: qHTS Assay for Inhibitors and Substrates of Cytochrome P450 2C9 (AID 883). Further: nearly all actives have a fitted effect of over 60% in size. Further: potency means the concentration at half of the fitted maximal effect. In short, it runs like this:
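CYP2C9 deoxyluciferin hydroxylation, 37C, 60 min with NADPH regeneration; 10nM enzyme, 100uM Luciferin-H (KM). Glo detection reagent stopped reaction; luminescence normalized to sulphaphenazole (57uM) full inhibition.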

The nature of assay [7]: Cellular Toxicity (caspase-3) HepG2 (AID 654).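 Further: cells exposed to compound for 16 hours before reading.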 In short, it runs like this:
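HepG2 cells (1500/well) in complete medium were treated with compounds for 16 hr at 37 °C. Caspase-3/7 activity was then read as luminescence from peptide-aminoluciferin cleavage. AC50 came from Hill fits, normalized to DMSO and 100 uM tamoxifen.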

A short description of assay [8]: Cellular Toxicity (caspase-3) Jurkat (AID 655).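 Further: cells exposed to compound for 16 h at 37 °C before reading.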 In outline:
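Caspase 3/7 activation is scored as increased luminescence in Jurkat cells cultured with compound for 16 hours in complete medium. AC50 values come from Hill fits of qHTS concentration-response data normalized to DMSO and 100 uM tamoxifen controls.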

A short description of assay [9]: Cellular Toxicity (caspase-3) HUV-EC-C (AID 656). In short, it runs like this:
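Read-out: luminescence proportional to caspase 3/7 activity, measured 20 min after adding Caspase-Glo 3/7 reagent. Cells (HUV-EC-C) had received compound for 16 hr at 37°C. Increases relative to DMSO and 100 uM tamoxifen gave concentration-response AC50 values.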

The nature of assay [10]: Cellular Toxicity (caspase-3) SHSY5Y (AID 657). In outline: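 Cells plated and incubated 5 h at 37 °C, dosed over a concentration range, incubated 16 h, then given Caspase-Glo 3/7 reagent for 1 h at room temperature before luminescence reading. Staurosporine (10 uM) defined full stimulation.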
Assay [11] is described as follows: Cellular Toxicity (caspase-3) BJ (AID 658). In outline: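 Luminescent aminoluciferin-substrate cleavage reports caspase 3/7 activity in normal human BJ fibroblasts after 16 hr compound exposure at 37 °C. Normalized to DMSO (basal) and 10 uM staurosporine (100%); AC50 from Hill fit of concentration-response.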
The nature of assay [12]: Cellular Toxicity (caspase-3) MRC-5 (AID 659). In outline: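 Luminescence from caspase-cleaved aminoluciferin substrate (Caspase-Glo 3/7, 1 hr RT) reports caspase 3/7 activity in MRC-5 lung fibroblasts after 16 hr compound exposure. Normalized to DMSO basal and 10 uM staurosporine as 100%; AC50 from Hill fits.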
The nature of assay [13]: Cellular Toxicity (caspase-3) Mesangial (AID 660).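 Further: cells exposed to compound for 16 h before the caspase read.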 In short, it runs like this: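 Human renal glomerular mesangial cells (1000/well) were treated with compounds for 16 h at 37 °C in complete medium, then caspase 3/7 activity was read by Caspase-Glo luminescence. Data were normalized to DMSO and 100 uM tamoxifen; AC50 from Hill fits.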
A short description of assay [14]: Cellular Toxicity (caspase-3) SK-N-SH (AID 661). In outline: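 SK-N-SH human neuroblastoma cells (1500/well) were treated with compounds for 16 hr at 37 °C in complete medium; caspase 3/7 activity was read by Caspase-Glo luminescence. AC50 came from Hill fits of data normalized to DMSO and 10 uM staurosporine.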
A short description of assay [15]: Cellular Toxicity (caspase-3) H-4-II-E (AID 663).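 Further: cells exposed to compound for 16 hr before readout.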 In short, it runs like this: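 Luminescence from caspase-cleaved aminoluciferin substrate, read 20 min after reagent addition, reports caspase 3/7 activation in rat H-4-II-E cells after 16 hr compound exposure. Normalized to DMSO (basal) and 100 uM tamoxifen (100%); AC50 from Hill fits.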
Assay [16] is described as follows: Cellular Toxicity (caspase-3) Hek293 (AID 664).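 Further: cells exposed to compound for 16 h at 37 °C before readout.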 In short, it runs like this: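 HEK293 cells were exposed to compounds in complete medium for 16 hr at 37 °C, then caspase-3/7 activity was read by Caspase-Glo 3/7 luminescence after 20 min at room temperature. Data normalized to DMSO and 100 uM tamoxifen; AC50 from Hill fits.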
A short description of assay [17]: Cellular Toxicity (caspase-3) N2a (AID 665).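 Further: compound exposure lasted 16 h at 37 °C before readout.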 In outline:
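Mouse N2a neuroblastoma cells (1500/well) were treated with compounds for 16 h at 37 °C, then caspase-3/7 activity was read by Caspase-Glo luminescence after 1 h at room temperature. Data were normalized to DMSO and 10 uM staurosporine; AC50 from Hill fits.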

Assay [18] is described as follows: Cellular Toxicity (caspase-3) NIH 3T3 (AID 666). In outline: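 Mouse NIH 3T3 fibroblasts (1000 cells/well) were treated with compound for 16 hr at 37°C in complete medium; caspase-3/7 activity was read by Caspase-Glo luminescence. Normalized to DMSO and 100 uM tamoxifen; AC50 from Hill fits.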
A short description of assay [19]: Cellular Toxicity (caspase-3) Renal Proximal Tubule (AID 667).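 Further: cells exposed to compound for 16 hours at 37 °C before detection.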 In outline:
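In qHTS format, rat primary proximal tubule cells seeded at 1000 per well are exposed to compounds for 16 hours at 37 °C. An increase in Caspase-Glo 3/7 luminescence indicates caspase activation.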

Assay [20] addresses Cytochrome P450 3A4 (Homo sapiens) (UniProt P08684). Nature of the assay: qHTS Assay for Inhibitors and Substrates of Cytochrome P450 3A4 (AID 884). Further: nearly all actives have a fitted effect of over 50% in size. Further: potency means the concentration at half of the fitted maximal effect. In short, it runs like this:
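20 nM human CYP3A4 with 25 uM Luciferin-PPXE (at KM) in 200 mM KPO4, preincubated 10 min with compound; NADPH regeneration started a 60 min RT reaction. Luciferin detected by luminescence, normalized to 57 uM ketoconazole as full inhibition.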

Cytochrome P450 2C19 (Homo sapiens), sequence (P33261 whole entry, looked up): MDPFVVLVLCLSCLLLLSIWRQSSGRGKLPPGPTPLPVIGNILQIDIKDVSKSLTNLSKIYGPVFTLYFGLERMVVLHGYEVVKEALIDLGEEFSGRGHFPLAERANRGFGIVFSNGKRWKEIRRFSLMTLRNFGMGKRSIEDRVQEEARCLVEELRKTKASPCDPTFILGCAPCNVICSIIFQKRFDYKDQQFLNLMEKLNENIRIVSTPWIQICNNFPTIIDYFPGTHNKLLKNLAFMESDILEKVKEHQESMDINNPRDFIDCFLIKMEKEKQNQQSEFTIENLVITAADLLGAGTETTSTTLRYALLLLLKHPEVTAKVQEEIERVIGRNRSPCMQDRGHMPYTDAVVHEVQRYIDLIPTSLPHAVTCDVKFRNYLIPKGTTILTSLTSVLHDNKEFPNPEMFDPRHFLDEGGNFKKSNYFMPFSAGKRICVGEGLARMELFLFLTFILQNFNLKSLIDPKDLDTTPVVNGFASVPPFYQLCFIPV
3',5'-cyclic-AMP phosphodiesterase 4B (Homo sapiens), sequence (Q07343 whole entry, looked up): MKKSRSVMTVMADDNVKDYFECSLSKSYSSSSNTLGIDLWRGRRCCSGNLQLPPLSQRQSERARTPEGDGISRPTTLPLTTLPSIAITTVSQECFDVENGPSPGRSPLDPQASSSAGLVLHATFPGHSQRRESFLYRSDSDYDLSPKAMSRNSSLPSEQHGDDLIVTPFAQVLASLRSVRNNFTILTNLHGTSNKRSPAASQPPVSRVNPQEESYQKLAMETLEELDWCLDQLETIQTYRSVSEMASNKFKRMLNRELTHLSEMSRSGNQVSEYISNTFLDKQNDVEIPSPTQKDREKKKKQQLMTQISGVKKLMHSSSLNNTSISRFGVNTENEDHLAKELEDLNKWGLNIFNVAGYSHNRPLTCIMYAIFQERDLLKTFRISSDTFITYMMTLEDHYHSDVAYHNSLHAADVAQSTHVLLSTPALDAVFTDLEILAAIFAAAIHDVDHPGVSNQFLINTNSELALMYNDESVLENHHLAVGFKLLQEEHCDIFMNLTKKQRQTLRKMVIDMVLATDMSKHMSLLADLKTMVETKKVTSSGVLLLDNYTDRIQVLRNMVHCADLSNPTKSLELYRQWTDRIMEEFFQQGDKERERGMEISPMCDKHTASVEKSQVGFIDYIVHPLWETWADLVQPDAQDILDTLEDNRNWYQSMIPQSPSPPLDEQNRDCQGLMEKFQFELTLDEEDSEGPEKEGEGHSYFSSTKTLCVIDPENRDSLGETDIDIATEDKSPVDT
Cytochrome P450 3A4 (Homo sapiens), sequence (P08684 whole entry, looked up): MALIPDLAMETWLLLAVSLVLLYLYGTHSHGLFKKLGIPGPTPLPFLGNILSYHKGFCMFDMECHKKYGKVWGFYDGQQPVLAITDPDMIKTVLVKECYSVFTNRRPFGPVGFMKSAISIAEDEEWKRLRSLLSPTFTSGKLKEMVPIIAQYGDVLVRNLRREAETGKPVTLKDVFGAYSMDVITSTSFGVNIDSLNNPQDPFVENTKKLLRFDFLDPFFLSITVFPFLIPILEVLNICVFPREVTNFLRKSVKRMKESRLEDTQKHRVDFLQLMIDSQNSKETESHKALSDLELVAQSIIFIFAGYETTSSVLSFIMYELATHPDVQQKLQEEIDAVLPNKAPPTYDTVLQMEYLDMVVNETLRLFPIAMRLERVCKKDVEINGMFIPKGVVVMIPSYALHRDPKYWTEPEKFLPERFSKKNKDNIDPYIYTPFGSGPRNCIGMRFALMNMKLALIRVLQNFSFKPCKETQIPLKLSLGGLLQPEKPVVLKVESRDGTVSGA
Cytochrome P450 2D6 (Homo sapiens), sequence (P10635 whole entry, looked up): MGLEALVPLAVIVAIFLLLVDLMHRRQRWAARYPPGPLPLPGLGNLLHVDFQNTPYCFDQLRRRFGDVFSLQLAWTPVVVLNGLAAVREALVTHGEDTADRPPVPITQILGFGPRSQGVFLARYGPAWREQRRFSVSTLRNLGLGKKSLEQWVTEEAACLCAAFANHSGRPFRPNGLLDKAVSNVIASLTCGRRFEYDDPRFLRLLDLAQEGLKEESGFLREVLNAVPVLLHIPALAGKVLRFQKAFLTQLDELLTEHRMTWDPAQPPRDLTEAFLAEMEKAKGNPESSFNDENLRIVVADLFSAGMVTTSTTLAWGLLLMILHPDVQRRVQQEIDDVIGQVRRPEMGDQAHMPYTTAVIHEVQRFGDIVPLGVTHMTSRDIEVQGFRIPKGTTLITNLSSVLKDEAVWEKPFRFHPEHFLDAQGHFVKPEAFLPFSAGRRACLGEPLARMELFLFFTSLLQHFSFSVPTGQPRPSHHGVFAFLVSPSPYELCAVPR
Cytochrome P450 2C9 (Homo sapiens), sequence (P11712 whole entry, looked up): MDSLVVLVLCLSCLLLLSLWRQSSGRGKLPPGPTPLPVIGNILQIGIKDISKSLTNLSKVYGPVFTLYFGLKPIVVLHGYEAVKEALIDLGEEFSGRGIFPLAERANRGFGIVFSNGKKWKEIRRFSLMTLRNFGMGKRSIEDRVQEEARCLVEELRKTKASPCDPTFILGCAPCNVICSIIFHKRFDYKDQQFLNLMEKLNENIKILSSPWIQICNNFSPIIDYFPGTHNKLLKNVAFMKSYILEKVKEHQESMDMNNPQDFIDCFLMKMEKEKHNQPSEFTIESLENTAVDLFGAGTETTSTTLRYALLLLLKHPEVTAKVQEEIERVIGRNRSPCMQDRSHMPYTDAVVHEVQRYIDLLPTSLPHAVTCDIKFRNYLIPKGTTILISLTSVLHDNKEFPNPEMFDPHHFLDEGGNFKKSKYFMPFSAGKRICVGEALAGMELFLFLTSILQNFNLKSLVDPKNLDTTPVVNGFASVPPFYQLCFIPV
Guanine nucleotide-binding protein G(i) subunit alpha-1 (Homo sapiens), sequence (P63096 whole entry, looked up): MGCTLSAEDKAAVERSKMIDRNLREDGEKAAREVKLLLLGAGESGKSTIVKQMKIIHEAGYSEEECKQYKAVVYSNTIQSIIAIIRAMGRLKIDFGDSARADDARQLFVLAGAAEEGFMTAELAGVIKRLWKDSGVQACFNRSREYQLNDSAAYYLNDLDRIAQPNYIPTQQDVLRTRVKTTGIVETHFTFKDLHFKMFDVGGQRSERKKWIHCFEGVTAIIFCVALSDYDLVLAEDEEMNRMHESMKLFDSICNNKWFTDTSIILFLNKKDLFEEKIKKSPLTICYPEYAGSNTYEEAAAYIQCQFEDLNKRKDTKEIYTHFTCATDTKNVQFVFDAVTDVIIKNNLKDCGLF

`O=C(O)C=Cc1ccc(Cn2ccnc2)cc1`: the outcome in assay [1] and in [2] was inactive. In assay [3], the Potency was 0.0794 µM (active).

As to `CC(C)[C@H](CO)Nc1nc(Nc2cccc(Cl)c2)c2ncn(C(C)C)c2n1`, the molecule was classed as inactive in assay [1].

Take `CC(Oc1ccc(O)cc1)(P(=O)(O)O)P(=O)(O)O`: in [1], the molecule was called inactive.

As to `CN(N=O)C(=O)N[C@H]1C(O)OC(CO)[C@@H](O)[C@H]1O` (stereo not given in full), the molecule was called inactive in assay [1].

For the molecule `COc1ccc2c(c1OC)C(=O)OC2[C@H]1c2c(cc3c(c2OC)OCO3)CCN1C` (stereo not given in full), the call in assay [1], in assay [4] and in assay [2] was inactive. The Potency in assay [3] is 15.8 µM (active); in assay [5] it was 1.26 µM (active) and 316 nM (active) and 398 nM (active).

In the case of `c1coc(CNc2ncnc3nc[nH]c23)c1`, the result in assay [1] was inactive.

Take `CN(C)CC[C@H](c1ccc(Cl)cc1)c1ccccn1`: the result in [1] and in assay [4] was inactive. The Potency result in [6] is “inactive”.

With `Cc1cc(O)c2c(c1)C(=O)c1cccc(O)c1C2=O`, the molecule was classed as inactive in assay [7], in assay [8], in assay [9], in assay [10], in assay [11] and in [12]. Moreover, the molecule was classed as inactive in [13], in assay [14], in assay [15], in assay [16], in [17] and in assay [18]. Also, the molecule was called inactive in assay [19].

For the molecule `COC(=O)C1C2CC3c4[nH]c5cc(OC)ccc5c4CCN3CC2CC(OC(=O)c2cc(OC)c(OC)c(OC)c2)C1OC` (stereo not given), the outcome in [2] was inactive.

For `O=c1c(O)c(-c2ccc(O)c(O)c2)oc2cc(O)ccc12`, the molecule was called inactive in assay [1] and in assay [2]. Moreover, the Potency was 20 µM (active) in [6] and 39.8 µM (active) in [20]. Also, the Potency result in assay [3] and in [5] was “inactive” in each case.

`Nc1nc2c(c(=O)[nH]1)N(C=O)[C@H](CNc1ccc(C(=O)N[C@@H](CCC(=O)O)C(=O)O)cc1)CN2`: the result in assay [1] was inactive.

Consider `OCC(O)C(O)C(O)CO` (stereo not given), for which, in assay [20], the Potency result is “inactive”.

Take `COc1cc2c(cc1O)CCC1C2CC[C@@]2(C)C1CC[C@@H]2O` (stereo not given in full): the molecule was called inactive in [1].

Turning to `Cc1ccc(O)c(C(CCN(C(C)C)C(C)C)c2ccccc2)c1` (stereo not given), the Potency entry in [20] was “inactive”.

With `Oc1cc2c(cc1O)C1c3ccc(O)c(O)c3OCC1(O)C2` (stereo not given), the molecule was called inactive in [2].

As to `COc1ccc([C@@H]2CNC(=O)C2)cc1OC1CCCC1`, the Potency result in [6], in assay [3] and in assay [5] was “inactive” in each case. In assay [2], the molecule was called inactive.

Regarding `COc1ccc(C(C)=O)c(O)c1`, in assay [20], the Potency was 1.26 µM (active). In addition, in assay [2], the outcome was inactive.

As for `C[C@@]12C(=O)OC(=O)[C@@]1(C)C1CCC2O1`, the Potency entry in assay [20] is “inactive”.

For `CCOC(=O)C1=C(C)NC(=S)NC1c1cccc(O)c1` (stereo not given), the result in [2] was inactive.

As to `CN1[C@H]2CC(OC(=O)[C@@H](CO)c3ccccc3)C[C@H]1[C@H]1O[C@H]12` (stereo not given in full), the molecule was classed as inactive in [1].

In the case of `CCN1CCN(C(=O)N[C@H](C(=O)N[C@@H]2C(=O)N3C(C(=O)O)=C(CSc4nnnn4C)CS[C@@H]23)c2ccc(O)cc2)C(=O)C1=O`, the outcome in assay [1] was inactive.
